Our source for the growth values is PubChem BioAssay (NCI).

This is part of a sample that, as a whole, favours compounds with a hit. Of some 83,000 tested, about 20% had one in any assay.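 Plates (96-well) were seeded with cells, treated with compound at one concentration, and incubated for 48 hours before percent growth was determined.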 A number with no mark means an inactive call. The source made the active and inactive calls. How the source made its calls: active means growth percent below 10; inactive means the rest.

Some test systems named below: NCI-H23 lung; NCI-H226 lung; NCI-H322M lung; HOP-62 NSCLC; NCI-H460 lung; HOP-92 NSCLC; NCI-H522 lung; A549/ATCC NSCLC; 786-0 renal; COLO 205 colon; DU-145 prostate; K-562 leukemia; MALME-3M melanoma; MDA-MB-231 breast; RXF 393 renal; SF-268 CNS; SF-295 CNS; SF-539 CNS; UACC-257 melanoma; M14 melanoma.
Common to all, as to experiment: NCI-60 one-dose screen, 48 h (100 = growth as untreated, 0 = no growth, -100 = all killed)
Holding throughout (conditions): 10 µM unless noted

Turning to `COc1ccc2cc(C(C)C(=O)Nc3ccc(-c4n[nH]c(=S)n4C4CCCCC4)cc3)ccc2c1` (stereo not given), the growth is 90.2% in the assay with NCI-H23 lung; 95.3% in the assay on NCI-H226 lung; 114% with NCI-H322M lung; 84.3% with HOP-62 NSCLC; 43.2% with NCI-H460 lung; 43.4% in the assay on HOP-92 NSCLC. Besides, the growth is 64.8% in the assay with NCI-H522 lung; 41.2% in the assay on A549/ATCC NSCLC; 78.4% in the assay on 786-0 renal; 75.5% with COLO 205 colon; 89.1% in the assay with DU-145 prostate; 63.9% with K-562 leukemia. The growth in the assay with MALME-3M melanoma is 124%; in the assay with MDA-MB-231 breast, 75.9%; in the assay on RXF 393 renal it was 91.1%; in the assay on SF-268 CNS, 65.5%; in the assay on SF-295 CNS it was 60.7%; in the assay on SF-539 CNS it was 83.8%. Besides, the growth in the assay on UACC-257 melanoma is 76.7%; in the assay on M14 melanoma, 63.2%.
Turning to `Cn1cc(-c2ccc3cc(-c4ccc(CC(=O)Nc5cc(C(C)(C)C)nn5C)cc4)cnc3c2)cn1`, the growth was 5.37% (active) in the assay with NCI-H23 lung; -17% (active) in the assay on NCI-H226 lung; 21.4% in the assay with NCI-H322M lung; 15.9% with HOP-62 NSCLC; 9.41% (active) in the assay on NCI-H460 lung; 21.1% with HOP-92 NSCLC. The growth is 10.8% in the assay with NCI-H522 lung; 17.1% in the assay with A549/ATCC NSCLC; 21.4% in the assay with 786-0 renal; 16.2% in the assay with COLO 205 colon; 14.8% in the assay with DU-145 prostate; 13.8% in the assay on K-562 leukemia. In addition, the growth with MALME-3M melanoma is -9.19% (active); in the assay with MDA-MB-231 breast, -15% (active); in the assay on RXF 393 renal it was -18.6% (active); with SF-268 CNS, 17.4%; in the assay on SF-295 CNS it was 16.7%; with SF-539 CNS, 15.7%. The growth in the assay with UACC-257 melanoma is 13.1%; with M14 melanoma, 11.1%.
On to `O=C(O)CCC(=O)Nc1nnc(-c2ccccc2)s1`, for which the growth was 99.7% with NCI-H23 lung; 116% in the assay with NCI-H226 lung; 105% in the assay with NCI-H322M lung; 94.2% in the assay on HOP-62 NSCLC; 104% in the assay on NCI-H460 lung; 93.1% with HOP-92 NSCLC. Moreover, the growth in the assay with NCI-H522 lung is 80.1%; with A549/ATCC NSCLC, 102%; in the assay on 786-0 renal, 92.9%; in the assay with COLO 205 colon it was 108%; in the assay on DU-145 prostate, 105%; in the assay on K-562 leukemia, 91.7%. Moreover, the growth is 114% with MALME-3M melanoma; 108% with MDA-MB-231 breast; 120% in the assay on RXF 393 renal; 96.4% with SF-268 CNS; 96.9% in the assay with SF-295 CNS; 102% in the assay with SF-539 CNS. In addition, the growth with UACC-257 melanoma was 104%; in the assay with M14 melanoma it was 102%.
In the case of `Cc1cc2nc3cc(C)c(N)cc3[n+](-c3ccccc3)c2cc1N`, the growth in the assay on NCI-H23 lung is 39.8%; with NCI-H226 lung, 71.2%; with NCI-H322M lung, 93.8%; with HOP-62 NSCLC, 52.7%; with NCI-H460 lung, 65.6%; in the assay on HOP-92 NSCLC, 41.5%. The growth in the assay on NCI-H522 lung was 38.4%; in the assay on A549/ATCC NSCLC it was 75.1%; in the assay on 786-0 renal, 58.6%; in the assay on COLO 205 colon, 61.1%; in the assay with DU-145 prostate it was 72.9%; in the assay with K-562 leukemia, 32.4%. In addition, the growth is 48.7% with MALME-3M melanoma; 90.3% with MDA-MB-231 breast; 91.7% with RXF 393 renal; 24% with SF-268 CNS; 34.5% with SF-295 CNS; 50.5% in the assay on SF-539 CNS. The growth in the assay on UACC-257 melanoma is 32.6%; in the assay on M14 melanoma, 89.5%.
Consider `COc1cc2cc(Oc3ccc(NC(=O)Nc4ccc(F)c(C(F)(F)F)c4)cc3)c(C)nc2cc1OCCN1CCOCC1`, for which the growth in the assay on NCI-H23 lung is 0.421% (active); in the assay with NCI-H226 lung, 36.6%; with NCI-H322M lung, 60.7%; with HOP-62 NSCLC, 24.4%; with NCI-H460 lung, 7.19% (active); in the assay with HOP-92 NSCLC, -12.9% (active). Also, the growth in the assay with NCI-H522 lung is 13.6%; with A549/ATCC NSCLC, 12.7%; with 786-0 renal, 35%; in the assay with COLO 205 colon it was -6.62% (active); in the assay with DU-145 prostate, 23.3%; with K-562 leukemia, 9.96% (active). Also, the growth with MALME-3M melanoma is 22.7%; in the assay on MDA-MB-231 breast, 39.6%; with RXF 393 renal, 40.3%; with SF-268 CNS it was 32.1%; with SF-295 CNS it was 0.809% (active); with SF-539 CNS, 45.1%. In addition, the growth was 12% with UACC-257 melanoma and 16.7% in the assay on M14 melanoma.
In the case of `O=C(CSc1nc2ccccc2[nH]1)Nc1cccc(Cl)c1`, the growth with NCI-H23 lung is 98.4%; in the assay on NCI-H226 lung, 101%; with NCI-H322M lung it was 96.3%; in the assay with HOP-62 NSCLC, 94.9%; in the assay with NCI-H460 lung it was 103%; in the assay on HOP-92 NSCLC, 90.6%. The growth in the assay with NCI-H522 lung is 89%; with A549/ATCC NSCLC, 111%; with 786-0 renal it was 101%; in the assay on COLO 205 colon, 108%; in the assay with DU-145 prostate, 101%; with K-562 leukemia, 100%. In addition, the growth with MALME-3M melanoma was 97.2%; with MDA-MB-231 breast it was 76.5%; in the assay with RXF 393 renal, 114%; in the assay on SF-268 CNS it was 97.1%; in the assay on SF-295 CNS, 104%; in the assay on SF-539 CNS, 103%. For the same compound, the results for the growth in the assay on UACC-257 melanoma and in the assay with M14 melanoma were 117% and 105%, respectively.
Regarding `O=c1c2cc(F)ccc2sc2c(NCCCNCCO)nc3ccccc3c12`, the growth is 66.9% in the assay on NCI-H23 lung; 80.8% in the assay with NCI-H226 lung; 50% with NCI-H322M lung; 46.5% in the assay on HOP-62 NSCLC; -71.3% (active) in the assay with NCI-H460 lung; 3.78% (active) in the assay on HOP-92 NSCLC. Also, the growth is 20.4% with NCI-H522 lung; 33.9% in the assay on A549/ATCC NSCLC; 51.9% in the assay with 786-0 renal; -56.4% (active) in the assay with COLO 205 colon; 8.53% (active) in the assay on DU-145 prostate; -44.3% (active) in the assay on K-562 leukemia. For the same compound, the growth was 69.5% in the assay on MALME-3M melanoma; -33.1% (active) with MDA-MB-231 breast; 44.8% in the assay with RXF 393 renal; 41.6% in the assay with SF-268 CNS; 65.3% with SF-295 CNS; -24.1% (active) in the assay on SF-539 CNS. Further, the growth with UACC-257 melanoma is 91.2%; in the assay on M14 melanoma, -79% (active).
